Laboratory results taken from paper PMC4336329 (PLoS ONE, 2015).
The campaign covered roughly 310,000 compounds. About 14,000 (4.5%) showed an effect of 50% or more. The effect is printed as a negative number. The entries come from a sample that favours strong results as a whole.

What follows are compounds tested against human ether-à-go-go-related gene (hERG) potassium channel (human, UniProt Q12809) (assay: primary screen, population patch clamp on CHO cells stably expressing hERG; higher = less effect of the substance).
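Also: peak tail current of the secondary pulse compared with the same well before compound.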

Sequence of human ether-à-go-go-related gene (hERG) potassium channel (Q12809 whole entry, looked up): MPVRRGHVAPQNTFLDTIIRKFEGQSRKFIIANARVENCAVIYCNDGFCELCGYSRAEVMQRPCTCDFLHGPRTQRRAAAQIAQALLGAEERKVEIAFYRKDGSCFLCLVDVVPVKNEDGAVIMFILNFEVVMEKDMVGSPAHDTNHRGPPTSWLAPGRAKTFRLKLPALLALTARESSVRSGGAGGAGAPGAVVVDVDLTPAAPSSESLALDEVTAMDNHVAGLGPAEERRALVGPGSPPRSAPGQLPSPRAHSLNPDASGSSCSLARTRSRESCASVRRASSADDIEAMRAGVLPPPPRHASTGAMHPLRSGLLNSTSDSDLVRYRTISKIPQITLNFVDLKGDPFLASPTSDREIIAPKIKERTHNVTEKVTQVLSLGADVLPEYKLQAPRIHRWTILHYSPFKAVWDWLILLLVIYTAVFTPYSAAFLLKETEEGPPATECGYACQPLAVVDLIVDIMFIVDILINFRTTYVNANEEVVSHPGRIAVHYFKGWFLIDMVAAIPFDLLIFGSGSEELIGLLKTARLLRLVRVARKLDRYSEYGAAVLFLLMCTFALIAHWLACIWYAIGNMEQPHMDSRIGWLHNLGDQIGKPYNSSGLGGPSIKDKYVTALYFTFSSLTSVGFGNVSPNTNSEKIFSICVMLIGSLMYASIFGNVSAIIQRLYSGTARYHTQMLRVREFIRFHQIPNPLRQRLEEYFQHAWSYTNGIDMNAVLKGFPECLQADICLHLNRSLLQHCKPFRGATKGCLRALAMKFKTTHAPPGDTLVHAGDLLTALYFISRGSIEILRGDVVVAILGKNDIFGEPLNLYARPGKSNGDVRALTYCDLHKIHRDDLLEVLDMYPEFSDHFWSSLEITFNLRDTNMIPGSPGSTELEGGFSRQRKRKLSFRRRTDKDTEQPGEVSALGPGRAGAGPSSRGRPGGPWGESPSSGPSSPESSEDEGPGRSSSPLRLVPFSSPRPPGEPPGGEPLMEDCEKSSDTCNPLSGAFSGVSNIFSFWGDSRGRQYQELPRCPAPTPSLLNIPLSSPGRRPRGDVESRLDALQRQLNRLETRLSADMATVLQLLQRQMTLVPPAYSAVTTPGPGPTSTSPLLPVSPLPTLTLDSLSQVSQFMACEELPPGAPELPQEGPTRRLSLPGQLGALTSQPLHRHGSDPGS

| SMILES | hERG current change (%, negative = inhibition) at 10uM [%] |
| --- | --- |
| COc1ccc(Cn2c(=N)c(C(=O)NC3CCCCC3)cc3c(=O)n4ccccc4nc32)cc1 | -68.9 |
| Cc1ccc(S(=O)(=O)CCc2nc3ccccc3[nH]2)cc1 | -17.6 |
| COc1ccc(C(=O)N2CCN(Cc3cn[nH]c3-c3ccc(OC)cc3F)CC2)cc1 | -38.3 |
| O=c1c(Cc2ccc(F)cc2)c(O)ccn1Cc1ccc(Cl)cc1Cl | 6.08 |
| CCOC(=O)N1CCN(C(=O)COC(=O)C2CCN(S(=O)(=O)c3c(Cl)cccc3Cl)CC2)CC1 | -38.1 |
| Cc1c(NC(=O)CCC2CCCCC2)cc(C(=O)N2CCOCC2)cc1[N+](=O)[O-] | -10.2 |
| O=C(NC1CC1)c1ccc(-c2nc3ccccc3s2)s1 | 10.7 |
| O=c1[nH]c(O)c(N=Nc2cccc(S(=O)(=O)N3CCOCC3)c2)c(=O)[nH]1 | -73.7 |
| COC(=O)C1=C(C)Nc2ncnn2C1c1ccco1 (stereo not drawn) | 6.44 |
| O=C(Nc1cccc(S(=O)(=O)N2CCCCC2)c1)C1CCN(C(=O)c2ccc(Cl)cc2)CC1 | -31.7 |
| CN(C)CCCOC(=O)c1sc2ccccc2c1Cl.Cl | -50.2 |
| COc1ccc(CC(=O)NCc2nnc(SCc3ccc([N+](=O)[O-])cc3)n2C)cc1 | -63.6 |
| O=C(c1ccccc1)c1cn[nH]c1-c1ccccc1O | 5.65 |
| O=C(NCCc1ccccc1)c1cccc(Br)c1 | 2.53 |
| Cc1ccc(Nc2nc(N)nc(CSc3ncccn3)n2)cc1 | -18.7 |
| Cn1c(N)c(C(=O)COC(=O)CCC2CCCC2)c(=O)n(C)c1=O | -43.3 |
| COc1ncnc2c1sc1nc(-c3ccccc3)c3c(c12)CCCC3 | 15.6 |
| Cc1ccc(S(=O)(=O)N2CCN(Cc3ccccc3)CC2)c(C)c1N(C)S(=O)(=O)c1ccccc1 | 5.81 |
| CSc1ccc(/C=N/Nc2ccc(Cl)c(C(=O)O)c2)cc1 | 6.73 |
| COC(=O)CN1C(=S)N(C)C(=O)/C1=C/c1cccs1 | 5.21 |
| Cc1ccc(S(=O)(=O)Nc2ccc(N3CCOCC3)cc2)cc1C | 2.95 |
| Cc1ccccc1NC(=O)CN1CCN(Cc2ccccc2)CC1 | -36.1 |
| Cc1ccc(S(=O)(=O)NCc2ccc(C(=O)N3CCN(c4ccccc4)CC3)cc2)cc1 | -18.6 |

| SMILES | hERG current change (%, negative = inhibition) at 10uM [%] |
| --- | --- |
| CC(=O)Nc1ccc(S(=O)(=O)Nc2c(NC3CCCCC3)c3ccccc3oc2=O)cc1 | 7.19 |
| CCN1CCN(C(c2ccccn2)c2c(NC(=O)c3ccccc3)sc(C)c2C)CC1 (stereo not drawn) | -59.8 |
| O=C(NCC1CCOCC1)c1ccc2nc(Cc3cccc(Cl)c3)oc2c1 | -12.8 |
| O=S(=O)(c1ccccc1Cl)N1CCCC1c1nc(-c2cccc(Cl)c2)no1 (stereo not drawn) | -9.49 |
| Cc1ccc(S(=O)(=O)/C(C#N)=C/c2c(N3CC(C)OC(C)C3)nc3ccccn3c2=O)cc1 (stereo not drawn) | -46.3 |
| Cc1cc(NC(=O)Cc2ccccc2)c2ccccc2n1 | 14.2 |
| O=C(CCC(=O)NC1CCN(Cc2ccccc2)CC1)NCc1ccco1 | -1.88 |
| Cc1cc(C)cc(NC(=O)CCCCCN2C(=O)[C@@H]3Cc4ccccc4CN3C2=O)c1 | -51.9 |
| OCCC1CN(Cc2cccn2-c2nccs2)CCN1Cc1ccccc1 (stereo not drawn) | -69.3 |
| Cc1ccc(C(=O)C[n+]2cc(-c3ccccc3)n3c2CCCCC3)cc1.[Br-] | -11.3 |
| Cc1nccn1Cc1ccccc1 | 25.1 |
| COc1ccc(OCCN(C)Cc2c(O)ccc3ccccc23)cc1 | 19 |
| CN(C)CCCNC(=S)Nc1ccc(Br)cc1 | -11.6 |
| O=C(O)C(=O)O.c1ccc(OCCN2CCOCC2)cc1 | 12 |
| COc1ccc(CNC(=O)[C@H](Cc2c[nH]c3ccccc23)NC(=O)[C@@H]2Cc3ccccc3CN2)cc1 | -53.9 |
| COc1ccccc1Nc1nc(N)nc(CN2CC(C)CC(C)C2)n1 (stereo not drawn) | -73.8 |
| Cn1c(=O)[nH]c(=O)c2c1nc(SCCC(=O)O)n2Cc1cccc(Br)c1 | 1.52 |
| O=C(c1cccc(C(F)(F)F)c1)N1CCC(O)(CS(=O)(=O)Cc2ccc(Cl)cc2)CC1 | 17.5 |
| C[C@H](NC(=O)c1ccco1)C(=O)N1CCCC1 | 21.7 |
| CN(C)CCCn1c(=O)n(C2CCCCC2)c(=O)c2c3c(sc21)CCCCC3 | -53.8 |
| N=c1c2c(-c3ccccc3)c(-c3ccccc3)oc2ncn1Cc1ccco1 | 0.861 |
| C[n+]1c2n(c3ccccc31)N=C(c1cc(C(C)(C)C)c(O)c(C(C)(C)C)c1)CS2.[Br-] | -77.6 |
| COCCNC(=O)c1cc(-c2ccccc2)n(Cc2cc(C)no2)n1 | 0.26 |

| SMILES | hERG current change (%, negative = inhibition) at 10uM [%] |
| --- | --- |
| Cc1csc(N2CCN(c3cc4c(cc3Cl)nc(-c3ccncc3)n4CCCN3CCCC3)CC2)n1 | -64.8 |
| CC[n+]1c(/C=C2/C=C(C)CC(C)(C)C2)sc2ccc(OC)cc21.Cc1ccc(S(=O)(=O)[O-])cc1 | -68.7 |
| O=C1CN(C(=O)/C=C/c2cccc(Cl)c2)c2ccccc2N1 | -21.4 |
| Cc1nccn1CCCNC(=O)CC1C(=O)NCCN1Cc1ccccc1C(F)(F)F (stereo not drawn) | 9.64 |
| Cc1ccc(NC(=O)CN(C)C(=O)c2nn(C)c(=O)c3ccccc23)cc1 | -35.7 |
| CCOc1ccc(CC(=O)NC2CCN(Cc3ccccc3)CC2)cc1 | -6.23 |
| CCC(=O)NC(=S)Nc1ccc(-c2nc3ccccc3s2)cc1 | -2.92 |
| COc1ccc(CCNC(=S)N(C)C)cc1OC | 32.8 |
| COC(=O)c1cc(C)sc1NC(=O)CN1CCN(C(=O)C2CCCO2)CC1 (stereo not drawn) | -34.7 |
| CCn1c(SCc2cccc(C)c2)nnc1-c1ccccc1 | -32.9 |
| COc1cccc(-c2nn(-c3ccccc3)cc2CN(C)Cc2c(C)nc3ccccn23)c1 | -59.9 |
| COC(=O)c1cccc(N2C(=O)c3ccccc3S2(=O)=O)c1 | -9.36 |
| COC(=O)[C@@H](NC(=O)NCc1ccco1)C(C)C | 2.75 |
| Cl.N=c1n(CCO)c2ccccc2n1Cc1ccccc1 | -25.1 |
| O=C(c1cccc(S(=O)(=O)Nc2ccccc2F)c1)N1CCN(c2ccccc2F)CC1 | -21.5 |
| O=C(COC(=O)C1CC(=O)N(Cc2ccccc2)C1)Nc1ccc2c(c1)OCO2 (stereo not drawn) | 5.98 |
| Cn1c(=O)c2c(nc(SCCN3CCOCC3)n2Cc2ccccc2Cl)n(C)c1=O | -36.8 |
| NC(=O)NCCN1CCN(c2ncc(C(F)(F)F)cc2Cl)CC1 | -33.7 |
| CC(=O)N1CCN(C(=O)c2cc(-c3ccc(C)o3)nc3ccccc23)CC1 | -10.1 |
| Cc1ccc(-n2c(=O)[nH]c3c(oc4ccccc43)c2=O)cc1 | -0.961 |
| CC(C)N1CC(C(=O)Nc2ccc(Br)c(Cl)c2)CC1=O (stereo not drawn) | -2.34 |
| CCn1cc(CN2CCC(C(=O)Nc3cccc(-c4cccc(OC)c4)c3)CC2)cn1 | -49.8 |
| O=[N+]([O-])c1cc(/C=N/O)ccc1Oc1cccc(Cl)c1 | -53.7 |

| SMILES | hERG current change (%, negative = inhibition) at 10uM [%] |
| --- | --- |
| COc1ccc(-c2oc(/N=C/N3CCOCC3)c(C#N)c2-c2ccc(OC)cc2)cc1 | 13.9 |
| NC12CC3CC(C1)CC(CC(=O)O)(C3)C2 | 10.8 |
| COc1ccc(C(=O)C2CCCN(C(=O)c3cccc(Cn4cccn4)c3)C2)cc1F (stereo not drawn) | -14.5 |
| CC(=O)c1ccc(NC(=O)N2CCCC(C(=O)c3ccc4c(c3)OCO4)C2)cc1 (stereo not drawn) | -16.4 |
| CCN(CC)S(=O)(=O)c1ccc(F)c(C(=O)NCCCN2CCOCC2)c1 | -11.7 |
| CN1CCN(C(=O)c2sc(=S)n(-c3ccccc3)c2N)CC1 | -10.2 |
| Cc1ccc(-n2nc(C)c(NS(=O)(=O)c3ccccc3)c2C)cc1C | -16.9 |
| COc1cccc(C(=O)OCCN2C(=O)c3ccccc3C2=O)c1OC | 4.5 |
| Cc1ccc2c(C)c(C(=O)Nc3c(C)n(C)n(-c4ccccc4)c3=O)oc2c1 | -2.96 |
| O=C(NC1=NCCS1)c1cc(Cl)ccc1Cl | -24 |
| Cc1ccccc1NS(=O)(=O)c1ccc(C(=O)NCCCN2CCOCC2)cc1 | 9.08 |
| Cc1noc(C)c1S(=O)(=O)N1CCC(C(=O)N2CCN(c3ccccc3Cl)CC2)CC1 | -13.6 |
| O=C(O)C(=O)O.Oc1ccccc1CN1CCN(C(c2ccccc2)c2ccccc2)CC1 | 17 |
| CC(=O)Nc1ccc(S(=O)(=O)N2CCC(C(=O)NCc3ccco3)CC2)cc1 | 0.324 |
| CCc1cc(C(=O)OC)c(NC(=O)CN2CCN(C(=O)c3ccco3)CC2)s1 | -51.6 |
| O=[N+]([O-])c1c(Nc2ccccn2)cc(Cl)c2nonc12 | 9.59 |
| CC1(C)CC(=O)C(C=NCCN2CCN(C(=O)Cc3ccccc3)CC2)=C(O)C1 | -24.8 |
| O=C(C1CCC1)N1CCN(S(=O)(=O)c2ccc(F)cc2)CC1 | 11.4 |
| O=C(CN1CCN(c2ccccc2F)CC1)NCc1ccc(Cl)cc1 | -19.1 |
| Cc1ccc(Cl)cc1N1CCN(CC(=O)Nc2ccc(CN3CCCCC3)cc2)CC1.Cl | -71.1 |
| CCn1cc(CN2CCN(Cc3ccccc3)C(CCO)C2)c2ccccc21 (stereo not drawn) | -32 |
